esBAF inh: Bmi1 luciferase reporter increase in mESCs, primary screen, esBAF inhibitor project, mouse ES cells, Bmi1 luciferase knock-in, single point; AID 602393, 2012; 2% of 350,000 active; reporter increase, % at 12.5 µM; 24 h; 100% = twice the neutral-well signal; in the data active = activation above about 40%; inconclusive = no clear call, values can overlap the other calls;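 note: 0% = median of the plate's neutral control wells and 100% = double that signal; a rise in the Bmi1 reporter signal indicates esBAF inhibition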
Statin myotox sup: suppressors of statin myotoxicity in C2C12 myotubes, primary screen, cell-based, single point, plate reader | rescue of ATP level, % at 7.49 µM | C2C12 myotubes + simvastatin, ATP luminescence, 48 h; scaled: DMSO 0, geranylgeraniol control 100 | 0.78% of 330,000 active;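 active = mean ATP rescue above about 67%, or every replicate alone reaching that limit, limit read from the data, passing the limit was not always enough; inconclusive = no clear call, values can overlap the other calls; inactive = mean under the limit and some replicate under it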;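 note: myotubes were challenged with 10 µM simvastatin during compound exposure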
GAA850 FXN act: FXN promoter activators, primary screen, cell-based, luciferase luminescence, HEK293 lucGAA850. HEK293 lucGAA850 FXN promoter luciferase reporter, 24 h; percent of 10 µM SAHA response. activation, % at 6 µM. 0.56% of 360,000 active. AID 540364, 2011;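 active = activation above the average of all compounds screened plus 3 SD, cutoff fixed separately per campaign, cut at about 7.5% in these data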;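 note: 0% = DMSO wells and 100% = 10 µM SAHA wells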
Wnt bcat act: Wnt/beta-catenin pathway activators, primary screen, cell-based, plate reader, single point. activation, % at 9.35 µM. AID 743398, 2014. Wnt/beta-catenin reporter cell assay, activator. 1.2% of 300,000 active; in the data active = activation above about 30%, passing the limit was not always enough; inconclusive = no clear call, values can overlap the other calls;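 note: 0% = neutral control wells and 100% = positive control wells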
MITF TRPM1 HTS: activators of MITF-driven TRPM1 promoter reporter, primary screen, cell-based, SK-MEL-5, luciferase, single point; SK-MEL-5 TRPM1-promoter luciferase, 24 h; % of positive control, neutral wells = 0; activation, % at 12.5 µM; AID 588334, 2011; 0.75% of 300,000 active;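 active = mean activation of at least 80% with every replicate also reaching 80%; inconclusive = mean reaches 80% but some replicate falls short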;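 note: 0% = neutral control wells and 100% = parthenolide positive control wells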
* hit, by the source's call. Hits are enriched below; roughly 3.3% of the tested compounds scored in any of these assays.

`CC(C)n1nnc(-c2ccc(OCc3ccccc3F)cc2)n1` gave esBAF inh 6, Statin myotox sup -42, GAA850 FXN act 3 and Wnt bcat act 21.
C[C@@H]1CN([C@@H](C)CO)C(=O)c2cccc(NS(=O)(=O)c3cccs3)c2O[C@@H]1CN(C)C(=O)Nc1ccc(C(F)(F)F)cc1 was read as esBAF inh -5 and Statin myotox sup 96*.
For CS(=O)(=O)NCCSc1nnnn1-c1ccccc1 the results were GAA850 FXN act 0 and MITF TRPM1 HTS -1.
For COc1ccc(NC(=O)Nc2nnc(-c3ccco3)s2)cc1 the results were esBAF inh 30, Statin myotox sup 6, GAA850 FXN act 5, Wnt bcat act 53* and MITF TRPM1 HTS 78.
Screening Cc1cc2nn(-c3ccc(F)cc3)nc2cc1N returned esBAF inh -13, Statin myotox sup 12, GAA850 FXN act 3 and Wnt bcat act 19.
`N#Cc1ccccc1OCC(=O)Nc1ccc2c(c1)OCCCO2` gave esBAF inh 74*, Statin myotox sup -1, GAA850 FXN act 6 and Wnt bcat act 11.
`Cc1ccc(S(=O)(=O)N(C)C[C@@H]2Oc3ccc(NS(=O)(=O)c4ccc(Cl)cc4)cc3C(=O)N([C@@H](C)CO)C[C@H]2C)cc1` gave esBAF inh -4 and Statin myotox sup 32.
For O=C(N[C@@H]1CC[C@@H](CC(=O)N2CCCCC2)O[C@H]1CO)c1cccc(F)c1 the results were esBAF inh -5 and Statin myotox sup -2.
Screening Cc1ccc(-n2nnc(-c3cc4ccccc4nc3Cl)n2)cc1 returned esBAF inh 45*, Statin myotox sup 17, GAA850 FXN act 4 and Wnt bcat act 1.
Screening Cc1ccc(-c2nnc(OCCN3CCOCC3)c3ccccc23)cc1 returned esBAF inh -36, Statin myotox sup 111*, GAA850 FXN act 1, Wnt bcat act -2 and MITF TRPM1 HTS -11.
Screening C[C@@H]1CN([C@H](C)CO)C(=O)c2cc(NC(=O)CCC(F)(F)F)ccc2O[C@@H](C)CCCCO[C@@H]1CN(C)Cc1ccccc1 returned esBAF inh 1 and Statin myotox sup 27.
`O=C(CCSc1ccc(Cl)cc1)NC12CC3CC(CC(C3)C1)C2` gave esBAF inh 50*, Statin myotox sup -38, GAA850 FXN act 5 and Wnt bcat act 14.
Screening CCC(=O)Nc1ccc(NC(=O)c2ccco2)c(OC)c1 returned esBAF inh 23, Statin myotox sup -8, GAA850 FXN act 4, Wnt bcat act 41* and MITF TRPM1 HTS 57.
Screening C[C@@H]1CN([C@H](C)CO)C(=O)Cc2cc(NS(=O)(=O)c3ccc(F)cc3)ccc2O[C@H]1CN(C)S(=O)(=O)c1ccc(F)cc1 returned esBAF inh 4 and Statin myotox sup -6.
For O=C(Nc1ccc(Br)cc1)c1cc2ccccn2n1 the results were GAA850 FXN act 2, Wnt bcat act 53* and MITF TRPM1 HTS 35.
`O=C(Nc1ccc(Br)cc1)Nc1ccccc1F` gave esBAF inh inconclusive, Statin myotox sup -26, GAA850 FXN act 3, Wnt bcat act 20 and MITF TRPM1 HTS 52.
`COc1ccc(-c2cc3nc4ccccc4n3c(N)c2C#N)cc1` gave GAA850 FXN act 6, Wnt bcat act 23 and MITF TRPM1 HTS 114*.
For CCOC(=O)c1ccc2[nH]c3ccccc3c2c1 the results were esBAF inh 62*, Statin myotox sup 6, GAA850 FXN act 3, Wnt bcat act 0 and MITF TRPM1 HTS 48.
`CC(=O)N(C)C[C@H]1Oc2ncc(-c3cccc(F)c3)cc2C(=O)N([C@H](C)CO)C[C@@H]1C` gave esBAF inh 6 and Statin myotox sup -8.
C[n+]1c(-c2ccccc2)sc([S-])c1-c1ccccc1 was read as GAA850 FXN act 0 and Wnt bcat act 44*.
Screening COCCNc1nc(SC)nc2sc3c(c12)CCN(C)C3 returned esBAF inh -2, Statin myotox sup 7, GAA850 FXN act 1, Wnt bcat act 1 and MITF TRPM1 HTS -9.
For C[C@@H]1CN([C@@H](C)CO)C(=O)c2cc(NC(=O)CCN3CCOCC3)ccc2O[C@H]1CN(C)S(=O)(=O)c1ccccc1 the results were esBAF inh -2 and Statin myotox sup 3.
C(#CC1CCCCC1)c1ccc2c(c1)COc1c3ccccc3nn1-2 was read as esBAF inh inconclusive, Statin myotox sup -39, GAA850 FXN act 2 and Wnt bcat act 35*.
CC1=NN(C(N)=S)C(=O)C1N=Nc1ccc([N+](=O)[O-])cc1 (configuration not stated) was read as esBAF inh 76*, Statin myotox sup -6, GAA850 FXN act 2 and MITF TRPM1 HTS 48.
`Cc1ccc(-c2n[nH]c(Cc3ccccc3)n2)cc1` gave esBAF inh 54*, Statin myotox sup -9, GAA850 FXN act 6, Wnt bcat act 0 and MITF TRPM1 HTS inconclusive.
Screening C[C@H](CO)N1C[C@H](C)[C@H](CN(C)S(=O)(=O)c2ccccc2)OCCCC[C@H](C)Oc2ccc(NS(=O)(=O)c3cn(C)cn3)cc2C1=O returned esBAF inh 8.
O=c1c2c3c(sc2nc2n1CCC2)CCCCC3 was read as GAA850 FXN act 2, Wnt bcat act 2 and MITF TRPM1 HTS 9.
For Brc1ccc(-c2csc(/N=C/N3CCCC3)n2)cc1 the results were esBAF inh 34, Statin myotox sup -16, GAA850 FXN act 4, Wnt bcat act 27 and MITF TRPM1 HTS 65.
`C(#Cc1ccc2c(c1)COc1c3ccccc3nn1-2)c1ccccc1` gave esBAF inh 63*, Statin myotox sup -17, GAA850 FXN act 4, Wnt bcat act 32* and MITF TRPM1 HTS 100*.
Screening Cc1ccccc1C(=O)Nc1ccc(Cl)cn1 returned esBAF inh 25, Statin myotox sup -11 and GAA850 FXN act 1.
Screening Cc1nc2scc(-c3cccs3)c2c(=O)[nH]1 returned esBAF inh -5, Statin myotox sup 6, GAA850 FXN act 2, Wnt bcat act -4 and MITF TRPM1 HTS 4.
For c1ccc(-c2csc(-c3cccnc3)n2)cc1 the results were GAA850 FXN act 2, Wnt bcat act -1 and MITF TRPM1 HTS 31.
`COc1ccc(S(=O)(=O)N(C)C[C@@H]2Oc3ccc(NC(=O)Nc4cccc5ccccc45)cc3CC(=O)N([C@@H](C)CO)C[C@@H]2C)cc1` gave esBAF inh 0 and Statin myotox sup -18.

Source: PubChem (several laboratories)
